The results in this text go back to PubChem BioAssay (NCATS).

“And” between values parts separate entries of the source, which are not always exact repeats. Equal entries are not always repeated. Records with an inconclusive call do not appear. The source made the active and inactive calls. Unless noted, calls come from the whole dose curve; as a rule, active = well fitted curve in the direction sought with a large enough effect; inconclusive = small, poorly fitted or top-dose-only effect, or another doubt; inactive = no such curve, though single readings can be large; an effect the other way counts as inactive or inconclusive.

For assay [1], the target named is Estrogen receptor (Homo sapiens) (UniProt P03372). The assay is described as follows: qHTS assay for small molecule agonists of estrogen receptor alpha signaling (AID 588514; calls by dose curve;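 note: 0% = vehicle only and 100% = reference agonist; nearly all actives have a fitted effect of over 70% in size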). The essentials: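 Reporter-gene assay. […] controls beta-lactamase in HEK 293 GripTite cells; after 18 hrs with compound, CCF4 substrate is added for 2 hrs and fluorescence is read.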
(In qHTS, concentration-response curves come from the screen itself.)

Assay [2] is described as follows: qHTS assay for small molecule antagonists of peroxisome proliferator-activated receptor delta signaling (AID 588535; active = well fitted inhibition curve with a large enough effect in the signal ratio, with a control signal flat, not every such curve was filed as active; the % refers to the signal ratio;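 for max response: cells co-treated with a PPAR-delta agonist as stimulator during compound exposure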). The conditions noted are these: HEK293T PPARd-UAS-bla, beta-lactamase FRET ratio, 18 h; 460 nm channel. In short, it runs like this:
(§1)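 GeneBLAzer PPAR-delta-UAS-bla HEK293T cells in medium with 2% charcoal/dextran FBS were preincubated 5 hrs at 37 C, then given compounds, incubated 18 hrs at 37 C, and read by CCF4 beta-lactamase fluorescence; IC50 from Hill fits.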

Assay [3] deals with Peroxisome proliferator-activated receptor delta (Homo sapiens) (UniProt Q03181). Described as above. The essentials:
as §1

The target in assay [4] is Peroxisome proliferator-activated receptor gamma (Homo sapiens) (UniProt P37231). Kind of assay: qHTS assay for small molecule agonists of peroxisome proliferator-activated receptor gamma signaling (AID 588536; active = well fitted curve in the direction sought with a large enough effect in the signal ratio, with a control signal flat, not every such curve was filed as active; the % refers to the signal ratio;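 note: 0% = DMSO basal wells and 100% = rosiglitazone at 2 µM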). The essentials: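 Test agents, titrated, stimulated HEK293 UAS-bla cells overnight (16 h, 37 C). Substrate CCF4 was then added for two hours at room temperature before fluorescence reading.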

Assay [5] addresses Thyroid hormone receptor beta (Homo sapiens) (UniProt P10828). Kind of assay: qHTS assay for small molecule agonists of thyroid hormone receptor beta signaling (AID 588545; calls by dose curve;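 note: 0% = DMSO only and 100% = 10 nM T3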). In short, it runs like this:
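TR-UAS-bla-GripTite HEK 293 cells in medium with 2% charcoal/dextran FBS, 0.1 mM NEAA and 1 mM sodium pyruvate were treated with titrated compounds for 18 hrs at 37 C. Beta-lactamase reporter was read with CCF4 dye (ex 405, em 460/530 nm); EC50 from Hill fits.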

The nature of assay [6]: qHTS assay for small molecule antagonists of retinoid X receptor alpha signaling (AID 588546; active = well fitted inhibition curve with a large enough effect in the signal ratio, with a control signal flat, not every such curve was filed as active; the % refers to the signal ratio; note: potency is the fitted concentration of half-maximal effect;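 for max response: cells stimulated with 9-cis-retinoic acid as agonist; % is set by controls: 0 for no effect and ±100 for the full control effect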). The conditions noted are these: HEK293T RXRa-UAS-bla, beta-lactamase ratio, antagonist mode; measured here: W530 green channel, cytotoxicity proxy. In short, it runs like this: (§2)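 Beta-lactamase reporter inhibition, read as CCF4 fluorescence ratio (ex 405, em 460/530 nm) after 2 h at RT. HEK293T UAS-bla cells, 2500/well, were stimulated with 9-cis-RA at 500 or 100 nM final alongside test compound for 18 h at 37 C.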

The target of assay [7] is Thyroid hormone receptor beta (Homo sapiens) (UniProt P10828). The assay is described as follows: qHTS assay for small molecule antagonists of thyroid hormone receptor beta signaling (AID 588547; active = well fitted inhibition curve with a large enough effect in the signal ratio, with a control signal flat, not every such curve was filed as active; the % refers to the signal ratio; note: potency is the fitted concentration of half-maximal effect). The conditions noted are these: TR-UAS-bla HEK293, beta-lactamase ratio, antagonist mode, 18 h. In short, it runs like this: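 TR-UAS-bla GripTite HEK293 cells in 2% charcoal/dextran FBS medium were preincubated 4 h at 37 C, given compound (0.59 nM to 92 uM) plus 0.4 nM T3 (final) for 18 h, then CCF4 for 2 h at RT; Hill fit gave IC50.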

A short description of assay [8]: qHTS assay for small molecule activators of the p53 signaling pathway (AID 651743; active = well fitted activation curve with a large enough effect in the signal ratio, not every such curve was filed as active; the % refers to the signal ratio; note: series mostly up to about 92 µM; % of control where 0% means no effect). The conditions noted are these: HCT-116 p53RE-bla, beta-lactamase FRET ratio, 16 h; activation: stronger effect = higher value. In short, it runs like this: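 p53RE-bla HCT-116 cells with a stably integrated beta-lactamase reporter under p53 response elements were plated, rested 5 hours at 37 C/5% CO2, then exposed to compounds in DMSO for 16 hours at 37 C. LiveBLAzer B/G FRET substrate was read after 2 hours at room temperature.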

Assay [9] in a line: qHTS assay for environmental chemicals that activate the Aryl hydrocarbon Receptor (AhR) signaling pathway (AID 651777). Note: % of control where 0% means no effect; nearly all actives have a fitted effect of over 15% in size. The conditions noted are these: 1A2-DRE human hepatoma cells, luciferase, 24 h; activation: stronger effect = higher value. In short, it runs like this:
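Measured luciferase activity, read 30 min after One-Glo addition at room temperature, from human hepatoma cells bearing a dioxin response element–CYP1A2 promoter reporter and exposed to compound for 24 hr at 37 C.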

Assay [10] addresses Peroxisome proliferator-activated receptor alpha (Homo sapiens) (UniProt Q07869). The assay is described as follows: qHTS assay for small molecule agonists of the peroxisome proliferator-activated receptor alpha (PPARalpha) signaling pathway (AID 651778). Note: % of control where 0% means no effect. The conditions noted are these: PathHunter PPARalpha complementation, chemiluminescence, 6 h; max response: stronger effect = higher value. In short, it runs like this: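 Cells plated at 2,000/well and held overnight at 37 C, 5% CO2, then compound added by pin tool for 6 hr; after PathHunter detection reagent and 60 min at room temperature, chemiluminescence from enzyme complementation was read.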

Assay [11] in a line: qHTS assay for small molecule agonists of the antioxidant response element (ARE) signaling pathway measured by Nrf2-dependant transcriptional activity (AID 720636; active = well fitted curve in the direction sought with a large enough effect in the repeat runs; an effect the other way counts as inactive or inconclusive;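 note: HepG2 cells with an ARE-driven luciferase reporter; % of control where 0% means no effect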). In short, it runs like this: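 In HepG2 cells engineered with an Nrf2-responsive luciferase gene, ARE induction was quantified as luminescence after 16 hr compound treatment at 37 C.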
The nature of assay [12]: qHTS assay for small molecule agonists of the antioxidant response element (ARE) signaling pathway measured by Nrf2-dependant transcriptional activity - cell viability counter screen (AID 720653; active = well fitted curve in the direction sought with a large enough effect in the repeat runs; an effect the other way counts as inactive or inconclusive; note: % is set by controls: 0 for no effect and ±100 for the full control effect). The conditions noted are these: ARE-bla HepG2 viability, CellTiter-Glo ATP luminescence, 16 h; max response: stronger effect = lower value. The essentials:
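ARE-bla HepG2 cells (2,000/well) rested 5 hrs at 37C/5% CO2, then exposed to compounds in DMSO for 16 hrs. Viability was read in the same wells as intracellular ATP by luminescence, 30 min at room temperature after reagent addition.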

Assay [13] is described as follows: qHTS assay for cell viability of HEK293 cells (AID 743288). Note: % is set by controls: 0 for no effect and ±100 for the full control effect; nearly all actives have a fitted effect of over 50% in size. The conditions noted are these: ATP luminescence (CellTiter-Glo), 18 h; max response: stronger effect = lower value. The essentials: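 Parental HEK293 cells were seeded at 2,000 cells/well, rested at least 5 h at 37 C, then exposed to compounds in DMSO for 18 h at 37 C. Viability was read as ATP-dependent luciferase luminescence after 30 min at room temperature.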

Assay [14] concerns the target Nuclear receptor subfamily 1 group I member 2 (Rattus norvegicus) (UniProt Q9R1A7). Kind of assay: qHTS assay for small molecule activators of the rat pregnane X receptor (rPXR) signaling pathway (AID 651751; call rule not given here; note: 0% is about no effect). The conditions noted are these: rPXR reporter cells, luciferase (One-Glo), 24 h.
Assay [15] is described as follows: qHTS assay for small molecule activators of the human pregnane X receptor (PXR) signaling pathway (AID 720659; call rule not given here; note: 0% is about no effect).
Assay [16] can be described thus: qHTS assay for small molecule agonists of retinoid X receptor alpha signaling (AID 588544; calls by dose curve;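 for activation: 0% = DMSO basal wells and 100% = reference agonist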). The conditions noted are these: HEK293T RXRa-UAS-bla, beta-lactamase reporter, 18 h; 530 nm emission.
The target in assay [17] is Retinoic acid receptor RXR-alpha (Homo sapiens) (UniProt P19793). The description is as above.
Assay [18] has the same target. Kind of assay: qHTS assay for small molecule antagonists of retinoid X receptor alpha signaling (AID 588546).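 For max response: cells stimulated with 9-cis-retinoic acid as agonist; % is set by controls: 0 for no effect and ±100 for the full control effect.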 Note: potency is the fitted concentration of half-maximal effect. The conditions noted are these: HEK293T RXRa-UAS-bla, beta-lactamase ratio, antagonist mode. The essentials:
as §2

Assay [19] is described as follows: qHTS assay for cell viability of the p53RE-bla HCT-116 cell line (AID 743292). Note: % is set by controls: 0 for no effect and ±100 for the full control effect; nearly all actives have a fitted effect of over 55% in size. The essentials: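 Intracellular ATP of p53RE-bla HCT-116 cells measured by luciferase luminescence following 16 h compound incubation at 37 C; DMSO-only wells served as vehicle controls.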
Assay [20] addresses Vitamin D3 receptor (Homo sapiens) (UniProt P11473). Kind of assay: qHTS assay for small molecule antagonists of vitamin D receptor signaling (AID 588541; calls by dose curve;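 note: receptor activated by calcitriol during compound treatment; series mostly up to about 77 µM; % is set by controls: 0 for no effect and ±100 for the full control effect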). In short, it runs like this:
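VDR-UAS-bla HEK293T cells (2000/well, 2% charcoal-stripped FBS) were treated with titrated compounds plus 1-alpha,25-dihydroxyvitamin D3 (50 nM or 3 nM final) for 16 h at 37 C. CCF4 beta-lactamase fluorescence was read; Hill fits gave IC50.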

Thyroid hormone receptor beta (Homo sapiens), sequence (P10828 whole entry, looked up): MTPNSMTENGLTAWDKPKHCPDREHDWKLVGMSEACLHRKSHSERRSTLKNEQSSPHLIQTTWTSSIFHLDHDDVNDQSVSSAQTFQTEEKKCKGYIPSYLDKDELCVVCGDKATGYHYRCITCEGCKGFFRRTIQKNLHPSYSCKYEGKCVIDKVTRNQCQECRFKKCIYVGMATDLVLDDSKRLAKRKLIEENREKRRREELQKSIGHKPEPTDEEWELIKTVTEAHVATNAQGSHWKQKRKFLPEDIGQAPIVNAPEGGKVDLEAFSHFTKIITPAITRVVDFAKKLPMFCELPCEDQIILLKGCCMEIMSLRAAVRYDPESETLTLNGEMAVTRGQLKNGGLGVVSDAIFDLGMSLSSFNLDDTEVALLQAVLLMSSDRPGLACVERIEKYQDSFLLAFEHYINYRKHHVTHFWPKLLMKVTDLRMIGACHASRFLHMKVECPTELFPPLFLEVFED
Peroxisome proliferator-activated receptor gamma (Homo sapiens), sequence (P37231 whole entry, looked up): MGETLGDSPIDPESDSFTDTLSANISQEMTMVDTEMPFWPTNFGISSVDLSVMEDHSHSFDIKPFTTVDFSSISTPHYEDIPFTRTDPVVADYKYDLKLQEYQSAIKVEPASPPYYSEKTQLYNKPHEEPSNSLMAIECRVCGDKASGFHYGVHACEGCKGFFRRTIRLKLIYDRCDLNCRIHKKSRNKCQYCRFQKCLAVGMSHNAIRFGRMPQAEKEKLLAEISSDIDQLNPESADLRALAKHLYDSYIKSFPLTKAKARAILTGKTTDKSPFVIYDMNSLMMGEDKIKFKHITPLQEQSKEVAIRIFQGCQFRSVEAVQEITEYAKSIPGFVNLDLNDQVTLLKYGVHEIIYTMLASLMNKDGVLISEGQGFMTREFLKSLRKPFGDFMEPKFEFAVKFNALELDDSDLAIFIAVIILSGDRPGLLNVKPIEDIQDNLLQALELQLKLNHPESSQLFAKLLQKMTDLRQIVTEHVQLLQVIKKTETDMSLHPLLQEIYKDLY
Peroxisome proliferator-activated receptor alpha (Homo sapiens), sequence (Q07869 whole entry, looked up): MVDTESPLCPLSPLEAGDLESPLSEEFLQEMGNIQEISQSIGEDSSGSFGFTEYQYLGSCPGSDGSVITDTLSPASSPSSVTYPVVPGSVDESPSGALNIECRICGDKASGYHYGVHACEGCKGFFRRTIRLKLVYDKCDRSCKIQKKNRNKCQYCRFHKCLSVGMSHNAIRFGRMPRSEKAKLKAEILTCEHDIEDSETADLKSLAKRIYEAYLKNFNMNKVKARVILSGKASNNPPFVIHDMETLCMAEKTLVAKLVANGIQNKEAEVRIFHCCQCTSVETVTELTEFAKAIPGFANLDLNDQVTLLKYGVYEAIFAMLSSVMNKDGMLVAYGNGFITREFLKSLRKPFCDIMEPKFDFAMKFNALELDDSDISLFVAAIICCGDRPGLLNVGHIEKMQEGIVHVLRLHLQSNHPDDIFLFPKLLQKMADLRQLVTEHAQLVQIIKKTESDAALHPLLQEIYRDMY
Peroxisome proliferator-activated receptor delta (Homo sapiens), sequence (Q03181 whole entry, looked up): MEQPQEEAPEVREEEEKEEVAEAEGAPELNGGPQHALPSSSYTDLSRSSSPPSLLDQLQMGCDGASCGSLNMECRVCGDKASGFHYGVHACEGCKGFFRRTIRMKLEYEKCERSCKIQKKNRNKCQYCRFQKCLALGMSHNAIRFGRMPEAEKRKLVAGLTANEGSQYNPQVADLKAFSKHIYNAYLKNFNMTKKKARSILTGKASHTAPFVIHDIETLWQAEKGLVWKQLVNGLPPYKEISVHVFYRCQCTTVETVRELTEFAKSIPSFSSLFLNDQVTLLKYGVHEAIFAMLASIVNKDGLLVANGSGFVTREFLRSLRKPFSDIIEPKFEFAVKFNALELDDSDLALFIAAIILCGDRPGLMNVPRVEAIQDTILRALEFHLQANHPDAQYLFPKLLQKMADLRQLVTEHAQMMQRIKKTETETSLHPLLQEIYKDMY
Estrogen receptor (Homo sapiens), sequence (P03372 whole entry, looked up): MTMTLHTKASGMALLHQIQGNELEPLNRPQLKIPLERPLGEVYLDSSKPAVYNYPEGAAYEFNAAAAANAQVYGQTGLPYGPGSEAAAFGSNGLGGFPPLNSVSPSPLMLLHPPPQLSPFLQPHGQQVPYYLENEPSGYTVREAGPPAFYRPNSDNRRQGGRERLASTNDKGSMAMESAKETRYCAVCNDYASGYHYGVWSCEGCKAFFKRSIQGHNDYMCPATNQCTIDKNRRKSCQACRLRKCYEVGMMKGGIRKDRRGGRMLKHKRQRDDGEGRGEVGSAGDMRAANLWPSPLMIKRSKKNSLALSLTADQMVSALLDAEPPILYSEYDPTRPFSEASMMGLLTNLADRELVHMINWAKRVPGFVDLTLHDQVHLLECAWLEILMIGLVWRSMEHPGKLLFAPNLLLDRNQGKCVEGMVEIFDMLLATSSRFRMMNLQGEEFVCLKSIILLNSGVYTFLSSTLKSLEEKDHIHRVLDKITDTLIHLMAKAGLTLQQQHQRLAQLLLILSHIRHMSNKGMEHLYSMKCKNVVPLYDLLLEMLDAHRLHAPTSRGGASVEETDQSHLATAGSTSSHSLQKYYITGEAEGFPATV
Retinoic acid receptor RXR-alpha (Homo sapiens), sequence (P19793 whole entry, looked up): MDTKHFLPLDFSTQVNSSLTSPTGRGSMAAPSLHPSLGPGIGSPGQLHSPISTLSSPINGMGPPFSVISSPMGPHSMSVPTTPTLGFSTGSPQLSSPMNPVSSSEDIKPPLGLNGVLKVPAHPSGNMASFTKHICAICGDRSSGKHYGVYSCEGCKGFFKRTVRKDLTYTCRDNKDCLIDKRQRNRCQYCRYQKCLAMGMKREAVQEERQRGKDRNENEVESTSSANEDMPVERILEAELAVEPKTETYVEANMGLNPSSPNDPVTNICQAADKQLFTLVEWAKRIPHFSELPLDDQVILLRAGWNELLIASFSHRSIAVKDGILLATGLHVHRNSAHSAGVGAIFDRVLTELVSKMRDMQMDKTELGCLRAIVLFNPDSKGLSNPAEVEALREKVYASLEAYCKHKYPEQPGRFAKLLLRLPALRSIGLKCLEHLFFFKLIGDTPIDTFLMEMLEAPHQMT
Nuclear receptor subfamily 1 group I member 2 (Rattus norvegicus), sequence (Q9R1A7 whole entry, looked up): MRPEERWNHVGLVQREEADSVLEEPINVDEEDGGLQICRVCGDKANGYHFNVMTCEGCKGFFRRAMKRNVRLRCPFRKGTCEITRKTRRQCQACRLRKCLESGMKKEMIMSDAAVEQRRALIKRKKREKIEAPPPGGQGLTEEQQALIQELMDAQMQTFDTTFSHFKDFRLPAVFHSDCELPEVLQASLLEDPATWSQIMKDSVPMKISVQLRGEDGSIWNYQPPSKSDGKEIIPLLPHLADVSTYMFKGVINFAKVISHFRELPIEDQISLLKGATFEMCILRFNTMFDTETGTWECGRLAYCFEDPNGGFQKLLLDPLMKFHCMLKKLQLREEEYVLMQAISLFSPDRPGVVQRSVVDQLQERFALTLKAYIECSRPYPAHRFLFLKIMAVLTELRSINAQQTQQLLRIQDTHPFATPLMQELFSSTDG
Vitamin D3 receptor (Homo sapiens), sequence (P11473 whole entry, looked up): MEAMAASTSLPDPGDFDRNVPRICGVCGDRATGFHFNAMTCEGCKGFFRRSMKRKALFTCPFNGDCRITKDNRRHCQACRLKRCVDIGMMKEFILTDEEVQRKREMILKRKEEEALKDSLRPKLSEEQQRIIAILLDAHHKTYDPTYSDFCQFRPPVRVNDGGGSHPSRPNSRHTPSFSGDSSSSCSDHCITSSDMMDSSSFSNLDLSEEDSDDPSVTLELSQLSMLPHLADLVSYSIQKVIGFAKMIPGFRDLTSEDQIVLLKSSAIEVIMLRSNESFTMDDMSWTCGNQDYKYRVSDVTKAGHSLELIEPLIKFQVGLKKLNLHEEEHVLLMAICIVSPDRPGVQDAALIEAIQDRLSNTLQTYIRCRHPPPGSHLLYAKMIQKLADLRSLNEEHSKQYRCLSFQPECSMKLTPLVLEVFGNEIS

On to `COc1nc(C)nc(NC(=O)NS(=O)(=O)c2ccccc2OCCCl)n1`, for which the Potency result in [1], in [3], in assay [5] and in assay [11] was “inactive” each time. Moreover, the max response is -8.8% in assay [2]; 11.2% in [6]; 1.06% (inactive) in [10]; 14.8% (inactive) in assay [12]; 6.67% (inactive) in [13]; 5.75% (inactive) in assay [14]. Also, the compound was classed as inactive in [4] and in [15]. For the same compound, in assay [7], the activity change % (negative = inhibition) is 1.88% (inactive). Moreover, the activation in assay [8] is -4.39% (inactive); in assay [9], 2.11% (inactive).

Take `Nc1nc(N)nc(-c2ccccc2)n1`: the Potency entry in [1], in assay [3], in assay [17], in assay [5] and in [19] was “inactive” throughout. The max response in [2] was 20.7%; in assay [16], -9.5%; in [6], -13.3%; in [18] it was -4.65% (inactive); in assay [10], 0.149% (inactive); in [12], -8.33% (inactive). For the same compound, the max response in assay [13] was -4.29% (inactive); in assay [14], 2.49% (inactive). Moreover, the call in assay [4] and in assay [15] was inactive. The activity change % (negative = inhibition) in [7] is 13.3% (inactive). Besides, the activation in assay [9] is 5.62% (inactive).

For `CC1(C)CC(OC(=O)CCCCCCCCC(=O)OC2CC(C)(C)NC(C)(C)C2)CC(C)(C)N1`, the Potency result in assay [1], in [3], in [20], in assay [17], in assay [5] and in [11] was “inactive” each time. The Potency entry in assay [19] was “inactive”. For the same compound, the max response was 5.94% in assay [2]; -2.95% in assay [16]; 5.99% in assay [6]; -19.6% (inactive) in assay [18]; -3.17% (inactive) in assay [12]; -10.1% (inactive) in [13]. The max response in assay [14] is -0.828% (inactive). The call in assay [4] and in assay [15] was inactive. Further, the activation was -2.75% (inactive) in assay [8] and 0.228% (inactive) in assay [9].

For `O=c1[nH]sc2ccccc12`, the Potency result in assay [1], in assay [5] and in [19] was “inactive” each time. Further, the max response is -44.3% in assay [6] and -17.7% (inactive) in assay [12]. The Potency in [18] is 20 µM (active); in assay [7], 15.8 µM (active). Further, the activation in assay [8] is -3.28% (inactive); in assay [9], 2.41% (inactive). In addition, in assay [15], the result was inactive.

As for `COCCO`, the Potency entry in assay [1], in [3], in assay [20], in assay [17], in assay [11] and in [19] was “inactive” each time. The max response in assay [2] was 37%; in [16], -5.91% and 1.76%; in [6], -8.45% and -6.73%; in [18] it was 16.3% (inactive) and -4.97% (inactive); in assay [10], -2.01% (inactive) and -0.724% (inactive); in [12], -7.73% (inactive) and 3.37% (inactive). Moreover, the max response in assay [13] was -2.14% (inactive) and 3.11% (inactive). In addition, in assay [4], the outcome was inactive. For the same compound, the activation in assay [8] was 0.424% (inactive) and -0.727% (inactive); in [9] it was -1.11% (inactive) and -0.165% (inactive).
